These results are taken from PubChem BioAssay.

One assay deals with Fibroblast growth factor 2 (Homo sapiens) (UniProt P09038). In words: FGF2 binders on small-molecule microarrays, primary screen, biochemical, small-molecule microarray, 635/667 nm fluorescence (AID 1133). Particulars: small-molecule microarray binding, FGF2, fluorescence 635/667; higher = more signal.
Fibroblast growth factor 2 (Homo sapiens), sequence (P09038 whole entry, looked up): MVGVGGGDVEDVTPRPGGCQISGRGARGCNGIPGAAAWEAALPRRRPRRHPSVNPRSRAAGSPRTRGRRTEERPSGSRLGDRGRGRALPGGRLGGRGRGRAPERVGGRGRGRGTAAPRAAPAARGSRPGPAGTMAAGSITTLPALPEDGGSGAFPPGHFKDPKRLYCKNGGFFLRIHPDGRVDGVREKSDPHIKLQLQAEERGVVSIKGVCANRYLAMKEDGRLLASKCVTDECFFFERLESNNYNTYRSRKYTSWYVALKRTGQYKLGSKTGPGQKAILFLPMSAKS
As to `CC=CC1=C(CO)C(=O)[C@@H]2O[C@@H]2C1=O`, the composite z-score was determined as 1.89. On the same count and under the same terms, to `CO[C@H]1COC(=O)CCC[C@@H](C)[C@H](OC)COC(=O)[C@@H](C)NC(=O)CC=C[C@@H]1C` belongs 1.17; to `COc1ccc(O[C@H]2C=C[C@@H](c3ccccc3)O[C@@H]2COC(=O)CCC(C)=NOC[C@@H](O)[C@H]2O[C@@H]3OC(C)(C)O[C@@H]3[C@H]2O)cc1`, 0.439. The same measure, in the same setting: to `O=C(NN=C1C[C@@H](O)[C@@H](O)[C@@H]2[C@@H]3C(=O)N(Cc4ccccc4)C(=O)[C@@H]3CC[C@@H]12)OCc1ccccc1` belongs 0.242; to `CCOC(=O)[C@H](CC(C)C)NC(=O)CCC1CC(OC(=O)NCc2cccc3ccccc23)CC2(CCCC(COC(=O)NCCc3ccc(Cl)cc3)O2)O1` (stereo partly drawn), 0.352; to `CO[C@@H]1C=CCC(=O)N2CCC[C@H]2C(=O)OC[C@@H](C)C(=O)OC[C@H]1C`, 1.33. Still for that read-out and setting: the figure for `CC(C)CON=C1C[C@@H](O)[C@@H](O)[C@@H]2[C@@H]3C(=O)N(C4CCCCC4)C(=O)[C@@H]3CC[C@H]12` is 0.781.

Test system in a further assay: not listed separately
Nature of the assay: mitochondrial membrane potential change in A549 cells, profiling panel, cell-based, JC-1 fluorescence, basal, 24 h, 100 nL (AID 1138).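 Also: A549 lung adenocarcinoma cells under basal conditions with no added stimulus; test concentration not given here.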 The conditions noted are these: higher = more signal.
In turn, `CC(CCN1CCCc2nc(C)c(C)cc21)=NOC(C)CN1CCCCc2nc(C)c(C)cc21` (stereo not drawn) displayed a z-score of 0.539.

Compound `CCN1C(=O)[C@@H]2[C@H]3C(=CC[C@@H]2C1=O)C1(OCCCO1)[C@H]1O[C@H]1[C@H]3O` returned a z-score of -2.41.

For `Cc1ccc(S(=O)(=O)N[C@@H]2COC(=O)[C@@H](C)COC(=O)CC=C[C@H]2C)cc1`, the z-score came out at 0.493. Still for that read-out and setting: to `COC(=O)C1=C(C)N(Cc2ccccc2)[C@]23O[C@](C(=O)OC)(C(=O)N2[C@@H]1c1ccccc1)C(C(=O)OC)=C3C(=O)OC` belongs -0.489; to `CC(C)CON=C1C[C@@H](O)[C@@H](O)[C@@H]2[C@@H]3C(=O)N(c4ccc(F)cc4F)C(=O)[C@@H]3CC[C@H]12`, -0.229; to `CCOC(=O)CCN1C(=O)[C@H]2[C@H]3[C@H](O)[C@H](O)CC(=NOCC(C)C)[C@H]3CC[C@H]2C1=O`, 0.46.

Take `CC(C)=CCCC(C)=CCON=C1C[C@@H](O)[C@@H](O)[C@@H]2[C@@H]3C(=O)N(C(C)(C)C)C(=O)[C@@H]3CC[C@H]12`: the z-score was -0.0133. Same read-out and setting: the figure for `C[C@H]1CC[C@H]2C(=O)O[C@H](COc3ccc(C(C)(C)C)cc3)CN2[C@@H]1c1ccc(Br)cc1` is 0.972; for `COC(=O)CC=C[C@@H](C)[C@@H](C=NO[C@@H]1O[C@H](COC(C)=O)[C@@H](OC(C)=O)[C@H](OC(C)=O)[C@H]1OC(C)=O)NS(=O)(=O)c1ccc(C)cc1` it is -0.63; for `CCOC(=O)[C@H](CC(C)C)NC(=O)CCC1CC(OC(=O)NCc2cccc3ccccc23)CC2(CCCC(COC(=O)NCc3ccncc3)O2)O1` (stereo partly drawn) it is 1.42. In the case of `CC(CCN1CCCc2nc(C)c(C)cc21)=NO[C@@H](C)c1cc(-c2c(C)cc(C)cc2C)no1`, the z-score is 1.91.

As to `O=C1[C@H]2[C@H]3[C@H](O)[C@H](O)CC(=NO[C@@H]4O[C@H](CO)[C@@H](O)[C@H](O)[C@H]4O)[C@H]3CC[C@H]2C(=O)N1c1cccc(Oc2ccccc2)c1`, the z-score is -0.873. Same read-out and setting: to `CCOC(=O)NN=C1C[C@@H](O)[C@@H](O)[C@@H]2[C@@H]3C(=O)N(c4ccc(F)cc4F)C(=O)[C@@H]3CC[C@@H]12` belongs -0.389.

As to `C[C@H]1CC[C@H]2C(=O)OC(CO)CN2[C@@H]1c1ccc(Br)cc1` (stereo partly drawn), the z-score is -0.486.

The compound `Cn1c(=O)n2n(c1=O)[C@H]1[C@H](O)[C@@H]3O[C@@H]3C(=NOCc3ccccc3)[C@H]1CC2` returned a z-score of 0.874.

In turn, `O=c1n(-c2ccccc2)c(=O)n2n1CC[C@@H]1C(=NOCc3ccccc3)[C@H]3O[C@H]3[C@@H](O)[C@@H]12` came in with a z-score of 0.397. The same measure, in the same setting: to `C[C@@H]1CC[C@H]2C(=O)O[C@@H](Cc3ccccc3)CN2[C@H]1c1ccc(Br)cc1` belongs 0.362; to `CO[C@H]1COC(=O)[C@@H](C)COC(=O)[C@H](C)NC(=O)CC=C[C@H]1C`, 0.853.

Regarding `CO[C@H]1COC(=O)CC=C[C@H](C)[C@@H](OC)COC(=O)[C@@H](C)COC(=O)CC=C[C@@H]1C`, the z-score came out at 0.657.

Compound `COC(=O)CC=C[C@@H](C)[C@@H](C=NOCC[C@@H]1C=C[C@H](OC(C)=O)[C@@H](COC(C)=O)O1)NS(=O)(=O)c1ccc(C)cc1` registered a z-score of -0.482.

In turn, `CCOC(=O)CCN1C(=O)[C@H]2[C@H]3[C@H](O)[C@H](O)CC(=NNC(=O)OCc4ccccc4)[C@@H]3CC[C@H]2C1=O` showed a z-score of 0.319. On the same count and under the same terms, to `CC(C)=CCCC(C)=CCON=C1C[C@@H](O)[C@@H](O)[C@@H]2[C@@H]3C(=O)N(Cc4ccccc4)C(=O)[C@@H]3CC[C@@H]12` belongs 0.071. The same measure, in the same setting: the figure for `C[C@@H](ON=C1[C@H]2CCn3c(=O)n(-c4ccccc4)c(=O)n3[C@H]2[C@H](O)[C@@H]2O[C@H]12)c1cn([C@@H]2COC[C@H]2O)nn1` is -0.339.

`COc1cc(O)c(C(=O)C=Cc2ccc3c(c2)OCO3)c(OC)c1` returned a z-score of 0.209.

`COC(=O)CC=C[C@@H](C)[C@@H](C=NO[C@H](C)c1cn([C@H](CO)Cc2ccccc2)nn1)NS(=O)(=O)c1ccc(C)cc1` registered a z-score of -0.248. Still for that read-out and setting: to `COc1ccc(O[C@H]2C=C[C@@H](c3ccccc3)O[C@@H]2COC(=O)CCC(C)=NO[C@@H]2O[C@H](COC(C)=O)[C@@H](OC(C)=O)[C@H](OC(C)=O)[C@H]2OC(C)=O)cc1` belongs -0.388; to `CCOC(=O)NN=C1C[C@@H](O)[C@@H](O)[C@@H]2[C@@H]3C(=O)N(Cc4ccc5c(c4)OCO5)C(=O)[C@@H]3CC[C@H]12`, 0.0318; to `CCOC(=O)[C@H](CC(C)C)NC(=O)CCC1CC(OC(=O)NCc2cccc3ccccc23)CC2(CCCC(COC(=O)NCCC(C)C)O2)O1` (stereo partly drawn), 0.652. For the compound `CC(C)=CCCC(C)=CCON=C1C[C@@H](O)[C@@H](O)[C@@H]2[C@@H]3C(=O)N(C[C@@H]4CCCO4)C(=O)[C@@H]3CC[C@H]12`, the z-score was -0.773. `CC=CC1=C(CO)C(=O)[C@@H]2O[C@@H]2C1=O`: the z-score is -1.06. For the compound `CO[C@H]1COC(=O)CCC[C@@H](C)[C@H](OC)COC(=O)[C@@H](C)NC(=O)CC=C[C@@H]1C`, the z-score was -0.716.

`COc1ccc(O[C@H]2C=C[C@@H](c3ccccc3)O[C@@H]2COC(=O)CCC(C)=NOC[C@@H](O)[C@H]2O[C@@H]3OC(C)(C)O[C@@H]3[C@H]2O)cc1` showed a z-score of -0.206.

With `O=C(NN=C1C[C@@H](O)[C@@H](O)[C@@H]2[C@@H]3C(=O)N(Cc4ccccc4)C(=O)[C@@H]3CC[C@@H]12)OCc1ccccc1`, the z-score turned out to be 0.257.

On to `CCOC(=O)[C@H](CC(C)C)NC(=O)CCC1CC(OC(=O)NCc2cccc3ccccc23)CC2(CCCC(COC(=O)NCCc3ccc(Cl)cc3)O2)O1` (stereo partly drawn), for which the z-score turned out to be 0.31. On the same count and under the same terms, the figure for `CO[C@@H]1C=CCC(=O)N2CCC[C@H]2C(=O)OC[C@@H](C)C(=O)OC[C@H]1C` is 2.01. `CC(C)CON=C1C[C@@H](O)[C@@H](O)[C@@H]2[C@@H]3C(=O)N(C4CCCCC4)C(=O)[C@@H]3CC[C@H]12` registered a z-score of 0.246.
